The text below walks through data of PubChem BioAssay.

The structures appear in SMILES notation. The source made the active and inactive calls.

Sequence of NADPH oxidase 4 (Homo sapiens) (Q9NPH5 whole entry, looked up): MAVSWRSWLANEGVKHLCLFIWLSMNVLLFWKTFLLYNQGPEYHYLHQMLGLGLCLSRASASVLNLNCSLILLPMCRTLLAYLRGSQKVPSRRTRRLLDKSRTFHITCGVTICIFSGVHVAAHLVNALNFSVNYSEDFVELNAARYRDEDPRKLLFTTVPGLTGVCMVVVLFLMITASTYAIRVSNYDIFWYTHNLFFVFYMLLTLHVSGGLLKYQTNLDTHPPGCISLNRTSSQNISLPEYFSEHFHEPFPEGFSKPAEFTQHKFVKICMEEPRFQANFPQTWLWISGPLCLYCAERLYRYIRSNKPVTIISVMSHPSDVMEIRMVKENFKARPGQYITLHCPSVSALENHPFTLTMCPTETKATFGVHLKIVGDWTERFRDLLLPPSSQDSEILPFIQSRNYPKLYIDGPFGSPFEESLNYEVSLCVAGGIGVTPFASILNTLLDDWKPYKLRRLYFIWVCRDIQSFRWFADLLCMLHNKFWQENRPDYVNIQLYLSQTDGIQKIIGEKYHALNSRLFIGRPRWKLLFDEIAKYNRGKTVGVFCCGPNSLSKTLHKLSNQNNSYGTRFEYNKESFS

The assay addresses NADPH oxidase 4 (Homo sapiens) (UniProt Q9NPH5). Nature of the assay: compounds shifting NOX4 Amplex Red fluorescence – cell-based, HEK293-NOX4, tetracycline-induced, NOX inhibitor project, primary screen (AID 1160). The conditions noted are these: HEK293-NOX4, Amplex Red H2O2 fluorescence, 45 min; higher = more signal, called active from +8 up or from −8 down.
Regarding `COC(=O)[C@@]1(Cc2ccc(OC)cc2)[C@H]2c3cc(C(=O)N(C)C)n(Cc4ccc(C)o4)c3C[C@H]2CN1C(=O)c1ccccc1`, the z-score was -0.0809 (inactive).

For `CCCCCN1CC=CC23O[C@@H]4/C=C\CCC(C)OC(=O)C4[C@H]2C(=O)N(C(CO)C(C)C)[C@@H]3C1=O` (stereo partly specified), the z-score was -0.231 (inactive).

Turning to `CCOC(=O)C[C@H]1[C@H](OC(=O)c2ccccc2-c2ccccc2)[C@@H](NC(=O)c2ccc3ccccc3n2)c2cc(OCCCO)ccc2N1C(=O)Cc1ccc(OC)cc1`, the z-score was 1.25 (inactive).

Take `O=C1OCCC/C=C\[C@H]2OC34C=CCN(c5ccc6ccccc6c5)C(=O)[C@H]3N(CCO)C(=O)[C@@H]4C12` (stereo partly specified): the z-score was -0.419 (inactive).

As to `O=C1N(Cc2ccccc2)c2ccccc2C[C@]12N=C(c1ccc(OCCCO)cc1)O[C@@H]2c1ccccc1`, the z-score was 0.472 (inactive).

With `O[C@@H](Cc1ccccc1)[C@@H](/C=C/C1CC1)N(CC#Cc1ccccc1)Cc1ccccc1Br`, the z-score was 0.221 (inactive).

For `O=C(C1N=C(c2ccc(OCCCO)cc2)N(c2ccccc2)O1)N1CCCCC1` (stereo unspecified), the z-score is 0.209 (inactive).

For `CC(C)[Si]1(C(C)C)OCc2cc(-c3ccc(-c4ccc(Cl)c(Cl)c4)o3)nc(-c3ccccc3)c21`, the z-score was -1.35 (inactive).

In the case of `COc1ccc([Si](C)(C)[C@@H]2[C@@H](CCO)O[C@]3(C(=O)N(Cc4ccccc4)c4ccc(NC(=O)[C@H](C)O)cc43)[C@H]2C)cc1`, the z-score was 0.452 (inactive).

As for `COc1cc(NN2C(C(O)c3ccc(N(C)C)cc3)C=CC3C(=O)N(c4ccccc4)C(=O)C32)cc(OC)c1OC` (stereo unspecified), the z-score is -4.37 (inactive).

As for `Cn1cccc1C(O)C1C=CC2C(=O)N(c3ccccc3)C(=O)C2N1Nc1ccccc1` (stereo unspecified), the z-score was -1.94 (inactive).

Consider `CCOC(=O)C=Cc1cccc(C)c1O`, for which the z-score is -4.89 (inactive).

As to `COC(=O)C1=CC(CCCO)=CC(c2cccs2)N(Cc2cccc(OC(F)(F)F)c2)C=C1C(=O)OC` (stereo unspecified), the z-score is -0.436 (inactive).

On to `[N-]=[N+]=Nc1ccccc1[C@@H]1OC(c2ccc(OCCCO)cc2)=N[C@]1(Cc1ccccc1)C(=O)N1CCCCC1`, for which the z-score is -0.743 (inactive).

For the compound `C=CCNC(=O)[C@@H]1[C@H]2C(=O)O[C@H](c3ccccc3)[C@H](c3ccccc3)N2[C@H](c2ccc(O)cc2)[C@@]12C(=O)N(C(=O)OCCOC)c1ccc(C#CC3=CCCCC3)cc12`, the z-score is 0.339 (inactive).

In the case of `CCOC(=O)C[C@H]1[C@H](OC(=O)c2cc3ccccc3oc2=O)[C@@H](NC(=O)CC(C)C)c2cc(OCCCO)ccc2N1C(=O)c1ccc2ccccc2n1`, the z-score was 1.23 (inactive).

`NCCCCCNC(=O)[C@@H]1C[C@@H]2C(=O)N[C@@H](CCCCN)C(=O)N2[C@@H]1c1ccc(O)cc1`: the z-score is 1.85 (inactive).

For the compound `CC(C)C(CO)N1C(=O)[C@@H]2C3C(=O)OCCC/C=C\[C@H]3OC23C=CCN(Cn2nnc4ccccc42)C(=O)[C@@H]13` (stereo partly specified), the z-score is 0.806 (inactive).

For the compound `[N-]=[N+]=NCc1ccccc1C[C@@]1(C(N)=O)N=C(c2ccc(OCCCO)cc2)O[C@@H]1c1ccccc1`, the z-score is 0.64 (inactive).

Take `CCOC(=O)C[C@H]1[C@H](OC(=O)c2ccc(C(=O)c3ccccc3)cc2)[C@@H](NC(=O)CC(C)C)c2cc(OCCCO)ccc2N1C(=O)c1ccccc1`: the z-score is 0.861 (inactive).

Turning to `CC(C)[Si](C#C[Si](C(C)C)(C(C)C)C(C)C)(O[C@H](c1ccccc1)c1cn(Cc2ccccc2)nn1)C(C)C`, the z-score is -1.17 (inactive).

For the compound `COC(=O)C/C=C/C[C@]1(O)C(=O)N(C)c2ccccc21`, the z-score is 0.4 (inactive).

As for `CN1C(=O)C2C=CC(C(O)c3cccn3C)N(Nc3ccc([N+](=O)[O-])cc3[N+](=O)[O-])C2C1=O` (stereo unspecified), the z-score is -1.5 (inactive).

Regarding `C=CCN1Cc2ccccc2[C@@H]2OC(c3ccc(OCCCO)cc3)=N[C@]2(CC=C)C1=O`, the z-score is 0.452 (inactive).

In the case of `CCCC=C(CCC)[C@@H](NP(=O)(c1ccccc1)c1ccccc1)c1ccc(-c2ccccc2)cc1`, the z-score was -1.94 (inactive).

For `C=C(COC)C(=O)CC[C@@H](OC(C)=O)c1cccc(OCCO)c1`, the z-score was -1.01 (inactive).

Take `CCOC(=O)C1=CC[C@@H](c2ccccc2F)N(S(=O)(=O)c2ccc(C)cc2)[C@H]1c1ccccc1`: the z-score is 0.6 (inactive).

`O=C1O[C@H](c2ccccc2)[C@H](c2ccccc2)N2[C@H]1[C@@H](C(=O)O)[C@]1(C(=O)Nc3ccc(C#CCCO)cc31)[C@H]2c1ccccc1OCCO`: the z-score is 0.226 (inactive).

As for `COc1cc2c(cc1O)C(C1CC1)N(C)CC2` (stereo unspecified), the z-score was -2.57 (inactive).

For the compound `COC(=O)[C@@]1(Cc2ccc(OC)cc2)[C@H]2c3cc(C(=O)N4CCCC4)n(CCO)c3C[C@H]2CN1C(=O)c1ccccc1`, the z-score was -2.96 (inactive).

As to `[N-]=[N+]=Nc1ccccc1C[C@]1(C(=O)N2CCOCC2)COC(c2ccc(OCCCO)cc2)=N1`, the z-score is -0.00663 (inactive).

Take `O=C1C2C=CC(C(O)c3ccco3)N(Nc3ccccc3F)C2C(=O)N1c1ccccc1` (stereo unspecified): the z-score is 0.251 (inactive).

On to `CCCCCN1CC=CC23O[C@@H]4/C=C\CCCOC(=O)C4[C@H]2C(=O)N(C(C)CO)[C@@H]3C1=O` (stereo partly specified), for which the z-score is 0.19 (inactive).

In the case of `COC(=O)c1c(CC[C@@H](CO)NC(=O)N2CCC[C@H]2Cn2cc(C3(O)CCCCC3)nn2)oc(C(C)=O)c1C(=O)OC`, the z-score is -0.981 (inactive).

As to `CCCCNC(=O)c1ccc(C#CC(C)(C)C)c(OC(C)=O)c1`, the z-score was 0.344 (inactive).

On to `COc1ccccc1CN1C(=O)c2ccccc2[C@](Cc2ccccc2I)(C(=O)O)[C@@H]1c1ccc(CO)cc1`, for which the z-score is 0.616 (inactive).
